Screening data as filed in PubChem.
NADH enzymes: inhibition of NAD/NADH coupling enzymes, library profiling; AID 774; IC50, µM (series often up to 10 µM), inactives show top-dose inhibition; coupled PK/LDH NADH assays, four targets; 65,000 compounds, 0.02% hits;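 active = single-dose screening hits from any of four coupled enzyme assays that gave an IC50 when retested across doses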;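 note: the DPM-DC format reads NADH fluorescence rather than 340 nm absorbance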
Spn PMK inh: inhibitors of Streptococcus pneumoniae phosphomevalonate kinase | purified PMK, PK/LDH-coupled NADH absorbance 340 nm | inhibition, % at 10 µM | 65,000 compounds, 0.49% hits | AID 539;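 active = top-ranked compounds by inhibition in the single 10 µM screen, taking a fixed number of the strongest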;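 note: 0% = full reaction with DMSO carrier and 100% = background rate without enzyme reaction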
Fluor 339 460: intrinsic fluorescence of library compounds, ex339/em460 – biochemical, MLSMR library, data from DPM-DC assay, artefact control, profiling panel; 65,000 compounds, 5.5% hits; fluorescence fold increase at 10 µM; compound autofluorescence, ex339/em460 nm, NADH buffer; active compounds read high; 1 = no-compound wells, NADH background;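 active = at 10 µM, mean starting fluorescence two-fold or more over control wells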;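 note: signal is the first read of a kinetic run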
A340 absorber: absorbance at 340 nm; compound absorbance at 340 nm, fold over control; fold change at 10 µM; 65,000 tested, under 10 active; AID 708;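 active = at 10 µM dose, initial 340 nm absorbance at least 2 fold that of control wells; inactive = change under 2 fold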;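 note: initial absorbance extrapolated from kinetic A340 decline of NADH oxidation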
Spn MK inh: S. pneumoniae mevalonate kinase inhibition. purified MK, PK/LDH-coupled NADH absorbance 340 nm. inhibition, % at 10 µM. 65,000 compounds, 0.48% hits;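 active = ranked among the strongest by inhibition in the single 10 µM screen, a fixed top-ranked set picked for dose follow-up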
DPM-DC inhibit: S. pneumoniae DPM-DC inhibition | purified DPM-DC, PK/LDH coupled NADH fluorescence | calls only at 10 µM | 65,000 compounds, 0.49% hits;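 active = the 320 compounds with the highest percent inhibition in the single-dose primary screen, excluding strongly autofluorescent ones, cut at about 32% in these data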;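 note: kinetic rate of NADH fluorescence loss reporting ADP formed by the decarboxylase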
Starred values were filed as active, the others as inactive; i = inactive; · = no result shown; + = active, no number. Rows were chosen to be rich in hits. Some 6.3% of all compounds tested hit in one or more screens of this group.

SMILES	NADH enzymes	Spn PMK inh	Fluor 339 460	A340 absorber	Spn MK inh	DPM-DC inhibit
O=C(c1ccco1)N1CCN(C(=O)c2cc(-c3ccncc3)nc3ccc(Br)cc23)CC1	4%	5	1.1	1.1	4	i
c1ccc(Cn2c(-c3cccs3)nc3nc4ccccc4nc32)cc1	7%	5	3.7*	1	9	·
Cc1ccccc1NC(=O)CSc1nc(N)c(C#N)c(-c2cccs2)c1C#N	5%	8	1.6	1	0	i
COc1ccc(-c2cc3nc(C)c(CCC(=O)NCc4ccco4)c(C)n3n2)c(OC)c1	5%	8	2.2*	1	0	i
CCN(CC)S(=O)(=O)c1ccc(Nc2nc3ccccc3n3nnnc23)cc1	7%	7	3.6*	1.1	0	i
COc1cccc(CNC(=O)c2ccccc2N)c1	6%	5	3.9*	1	7	·
COc1ccc(NC(=O)Cn2nnc(-c3ccccc3NC(=O)c3ccco3)n2)cc1	7%	9	2.1*	1	0	i
O=C(COC(=O)CCc1c[nH]c(=O)[nH]1)Nc1ccccc1	11%	25*	1	0.97	0	i
Cc1cc(=O)oc2c(N)c(O)ccc12	3%	0	1.1	1.1	1	i
Cc1ccc(S(=O)(=O)N2CCN(CCO)CC2)cc1-c1nnc2c3ccccc3c(C)nn12	3%	12	1.1	0.97	11	i
COC(=O)c1[nH]c2ccc(C)cc2c1NC(=O)CCN1CCN(C2CCCCC2)CC1	6%	2	2.9*	1.1	3	i
COc1ccc(N2CCN(c3ccc(NC(=O)C4CCCCC4)cc3C#N)CC2)cc1	5%	8	2.2*	1	1	i
Cc1cccn2c(=O)c(C=Nc3ccc(Cl)cc3)c(NCCO)nc12	10%	11	2.7*	1.1	1	i
O=c1c2cccc3c2c(nn1CN1CCOCC1)-c1ccccc1-3	12%	7	2.4*	1.1	14	i
CCOC(=O)c1[nH]c2cc3c(cc2c1NC(=O)CN1CCc2ccccc2C1)OCO3	0%	0	2.3*	1.1	0	·
CC(C)CNC(=O)c1cccc(NC(=O)c2ccc(NC(=O)c3ccco3)cc2)c1	2%	0	1.1	1	6	i
Cc1cc(C)n2nc[n+](C)c2n1	2%	12	1	0.99	0	i
CC(C)Oc1ccc(-c2nn(-c3ccccc3)cc2/C=c2\sc3ncnn3c2=O)cc1	3%	8	3*	1	7	·
CCOC(=O)C1CCN(CC(=O)Nc2c(C(=O)OC)[nH]c3ccccc23)CC1	9%	10	1.4	1	16	i
Cc1ccc(S(=O)(=O)N2CCOCC2)cc1C(=O)NCc1cn2ccsc2n1	2%	4	1.1	1	1	i
O=C(COC(=O)c1ccc(S(=O)(=O)Nc2ccccc2)cc1)NCCN1C(=O)CSC1=O	3%	8	1	0.99	1	i
CC(=O)c1ccc(Oc2ncnc3sccc23)c(CN2CCOCC2)c1	8%	25*	1	1	0	i
COc1ccc(-c2nc(C#N)c(NCC3CCCO3)o2)cc1OC (configuration not stated)	4%	0	3.9*	1.1	8	·
COc1cc(C(=O)N2CCC(NC(=O)C(Cc3ccccc3C)NC(C)=O)CC2)cc(OC)c1OC (configuration not stated)	6%	12	1.1	1	6	i
C[C@H](CS)C(=O)N1CCC[C@H]1C(=O)O	4%	11	1	0.97	1	i
O=C1CCNc2cc3ccccc3cc21	3%	0	2*	1	9	·
O=C(COc1nnc2ccccn12)N1CCN(S(=O)(=O)c2ccccc2)CC1	4%	13	3.4*	1	12	·
O=C(NC1CS(=O)(=O)CC1NCc1ccccc1)c1ccccc1 (configuration not stated)	3%	4	1.1	1	6	i
O=C(C1CCN(S(=O)(=O)N2CCC3(CC2)OCCO3)CC1)N1CCc2ccccc2C1	7%	19	1.1	1.1	1	i
CC(C(=O)NCC1CCCO1)n1cccc1C(=O)c1ccccc1 (configuration not stated)	4%	13	1	1.1	0	i
